Reference: ChEMBL document CHEMBL1157539, “Thousands of chemical starting points for antimalarial lead identification” (Nature, 2010)

What was measured:
Type in all cases: functional
Plasmodium falciparum [1] = assay: GSK_TCMDC: Inhibition of Plasmodium falciparum 3D7 in whole red blood cells, using parasite LDH activity as an index of growth. Test compounds present at 2uM
Plasmodium falciparum [2] = assay: GSK_TCMDC: Inhibition of Plasmodium falciparum Dd2 in whole red blood cells, using parasite LDH activity as an index of growth. Test compounds present at 2uM
HepG2 = assay: GSK_TCMDC: Percent inhibition of human HepG2 cell line. Test compounds present at 10uM.

Row | Compound | Inhibition (Plasmodium falciparum [1]) [%] | Inhibition (Plasmodium falciparum [2]) [%] | Inhibition (HepG2) [%]
1 | COc1ccccc1CN1CCC(NC(=O)c2ccc(-c3ccc(N(C)C)cc3)s2)CC1.O=C(O)C(F)(F)F | 90 | 38 | 29
2 | COc1ccc(NC(=O)Nc2cccc(-c3ccncc3)c2)cc1N1CCN(C)CC1 | 98 | 57 | 9
3 | CCOc1ccc(-c2nonc2NC(=O)c2ccc(Cl)cc2)cc1OCC | 94 | 47 | 28
4 | CNC(=O)C(NC(=O)c1ccccc1C(=O)OC)c1ccccc1 (stereo not drawn) | 96 | 2 | 4
5 | O=C(O)C(F)(F)F.Oc1ccc(CCNc2nc(NCc3ccccc3Oc3ccc(C(F)(F)F)cc3)nc(N3CCNCC3)n2)cc1 | 86 | 2 | 26
6 | Cc1ccc2nc3c(cc(C(=O)NCCc4ccccc4)c(=N)n3CCCOC(C)C)c(=O)n2c1 | 96 | 12 | 15
7 | COc1cccc(C(=O)OC2=C3CCC(=O)C3(C)CCC2=O)c1 (stereo not drawn) | 93 | 9 | 37
8 | CN1CCN(c2ccnc3ccc(NC(=O)Nc4ccc(Cl)c(Cl)c4)cc23)CC1 | 97 | 17 | 0
9 | CCOC(=O)c1ccc(OCc2ccc(-c3ccccc3)cc2)cc1 | 96 | 0 | 18
10 | COc1ccc2ncc(F)c(CCN3CC(O)C(CNCc4ccc5c(n4)NC(=O)CS5)C3)c2c1.Cl (stereo not drawn) | 92 | 34 | 0
11 | CC(C)COc1ccc(Cl)cc1Cc1ccc(-c2nc3cc(CCN(C)C)ccc3[nH]2)o1.Cl | 92 | 7 | 10
